Source: PubChem BioAssay (NCI)
Compounds without any hit were thinned out: in the full panel of roughly 83,000, 20% have a hit.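 Negative percent growth values reflect cell death: -40 means 40% of the cells present at the start died, and -100 means all died.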 Unmarked numbers belong to inactive results. Active and inactive are the calls of the source. Rule for the calls: active = growth percent below 10; inactive = the rest.

What was measured:
Experiment in all cases: NCI-60 one-dose screen, 48 h (100 = growth as untreated, 0 = no growth, -100 = all killed)
Settings in all cases: 10 µM unless noted
[1] = system: NCI-H23 lung
[2] = system: NCI-H226 lung
[3] = system: NCI-H322M lung
[4] = system: HOP-62 NSCLC
[5] = system: NCI-H460 lung
[6] = system: HOP-92 NSCLC
[7] = system: NCI-H522 lung
[8] = system: A549/ATCC NSCLC
[9] = system: COLO 205 colon
[10] = system: DU-145 prostate
[11] = system: K-562 leukemia
[12] = system: MALME-3M melanoma
[13] = system: MDA-MB-231 breast
[14] = system: RXF 393 renal
[15] = system: SF-268 CNS
[16] = system: SF-295 CNS
[17] = system: SF-539 CNS
[18] = system: UACC-257 melanoma
[19] = system: M14 melanoma
[20] = system: 786-0 renal

SMILES	growth [1]	growth [2]	growth [3]	growth [4]	growth [5]	growth [6]	growth [7]	growth [8]	growth [9]	growth [10]	growth [11]	growth [12]	growth [13]	growth [14]	growth [15]	growth [16]	growth [17]	growth [18]	growth [19]	growth [20]
NNC(=O)c1ccc(-n2nc(-c3ccccc3)c3ccccc32)cc1	87.8%	82.3%	74.5%	65.2%	97.2%	87.2%	79.8%	95.3%	79.8%	79.7%	84.1%	90.2%	63.9%	61.7%	64%	75.2%	82.8%	99.5%	77%	
COc1ccc(C(=O)c2nc3ccccc3n2CC(=O)c2ccc(F)cc2)cc1	88.4%	102%	99.8%	91.4%	108%	95.5%	35.6%	98.2%	131%	104%		68.6%	83%	89.1%	100%	190%	101%	86%	82.8%	87.3%
COc1cc(C2=NN(C(C)=O)C(c3cc(OC)c(OC)c(OC)c3)C2)ccc1O (stereo unspecified)	29.5%	38.5%	35.2%	32.8%	-6.58% (active)	48.5%	-33.8% (active)	21.7%	-17.2% (active)	-1.86% (active)		49.4%	4.4% (active)	-20.9% (active)	36.2%	-55.6% (active)	-30.7% (active)	60%	-28.3% (active)	17.9%
CCN(c1ccccc1)S(=O)(=O)c1cc([N+](=O)[O-])ccc1Cl	80.2%	36.4%	73.3%	105%	106%	49.9%	23.7%	102%	129%	94%		67.6%	56.3%	40.7%	77.4%	110%	36.2%	64.6%	70.9%	97.4%
Oc1ccc(C2c3ccccc3Oc3ccccc32)c2cccnc12	30.3%	4.5% (active)	24.3%	19.8%	2.23% (active)	43.1%	25%	12.2%	34.8%	31.2%		10.2%	30.2%	5.91% (active)	20.2%	13%	10.4%	3.42% (active)	-24.5% (active)	-18.4% (active)
Cc1ccc(-c2csc(NC(=O)CSc3nc(-c4ccccc4)cc(=O)[nH]3)n2)cc1	92.2%	103%	93.4%	100%	101%	82.5%	80.3%	91.7%	109%	103%		94.4%	93.2%	110%	90.2%	87.5%	97.7%	99.9%	105%	104%
O=C1/C=C/[C@@H](O)[C@@H]2C[C@@H](O)C[C@H]2/C=C/CCC[C@H](CCc2ccc3ncccc3c2)O1	-32.5% (active)	-28.7% (active)	17.6%	15.3%	15%	30.2%	-53.4% (active)	19.2%	-98.4% (active)	13.5%		-17.8% (active)	-43% (active)	-32.6% (active)	15.2%	1.79% (active)	19.2%	19.3%	6.52% (active)	-50.2% (active)
O=C(CSc1nc2ccccc2[nH]1)NCc1ccccc1	100%	95.9%	97.4%	88.5%	103%	105%	98.3%	100%	111%	110%		109%	103%	101%	98%	102%	95.6%	100%	107%	102%
CCCCC/C=C/C(C)=C/C1CC(C)C/C=C/CCC(O)C(OC(N)=O)CCC(C)CC(O)C(C)C(=O)O1 (stereo unspecified)	97.6%	104%	101%	82.7%	67%	24.5%	79.2%	85%	121%	79.5%		101%		110%	104%	59.2%	106%	88.1%	72.9%	77.9%
O=C1Nc2ccccc2/C1=C\c1c(-c2ccc(F)cc2)nc2ccccn12	49.1%	79.2%	83%	72.4%	82.6%	79.3%	42.6%	89%	76.6%	94.5%		73.7%	60.2%	67%	77.7%	59.9%	78%	102%	53.2%	82.1%
C=CCn1c(-c2ccc(-c3nc4ccc(C)cc4[nH]3)cc2)n[nH]c1=S	94.6%	94.1%	102%	97.7%	105%	117%	90.7%	99.2%	120%	111%		96.6%	90.7%	110%	112%	92.1%	97%	102%	98%	107%
Cn1cc(-c2nc(-c3c[nH]c4c(Cl)nccc34)cs2)c2cc(Br)ccc21	99.8%	81.4%	93.2%	82%	80.2%	91.2%	78.7%	66.6%	90.4%	80.3%		118%	96.9%	95.9%	105%	91.4%	82.5%	54.1%	73.5%	84.6%
COc1cc(NC(=O)CSc2nc3ccc(C)cc3c(=O)n2Cc2ccccc2)cc(OC)c1OC	74.2%	24.7%	63.4%	45.5%	57.3%	0.585% (active)	31.9%	66.6%	88.6%	80.7%		49.8%	35.5%	24.3%	69.1%	79.9%	11.8%	61.3%	65.6%	43.3%
OCc1cnccc1NCCCOc1ccccc1	97.7%	92.9%	100%	99.9%	106%	90.5%	100%	93.2%	123%	104%		104%	88.6%	104%	101%	104%	102%	100%	109%	101%
COc1cc2c3c(c4c5ccccc5[nH]c4c2c(OC)c1OC)C(=O)N(CCN1CCOCC1)C3=O	63%	69.8%	68.2%	59.9%	18.6%	75.4%	35.4%	45.1%	56.4%	66%		78.5%	72.4%	48.8%	47.7%	36.5%	63.7%	70.4%	76%	56.2%
N=C1C(c2nc3ccccc3s2)=C(O)CN1c1cc(Cl)cc(Cl)c1	88.6%	102%	89.1%	62.2%	67.5%	-15.8% (active)	86.5%	71.4%	90.6%	86.6%		63.8%	66.4%	63.9%	173%	88.2%	46.9%	74.4%	69%	71.1%

SMILES	growth [1]	growth [2]	growth [3]	growth [4]	growth [5]	growth [6]	growth [7]	growth [8]	growth [9]	growth [10]	growth [11]	growth [12]	growth [13]	growth [14]	growth [15]	growth [16]	growth [17]	growth [18]	growth [19]	growth [20]
COCc1cnccc1NC1CCCCCC1	103%	95.7%	98.6%	99.9%	108%	91.2%	89.9%	96.3%	121%	108%		105%	101%	100%	101%	101%	101%	99.5%	94.2%	106%
O=C(Cn1c(C(=O)c2ccccc2)nc2ccccc21)c1ccc(F)cc1	67.3%	84%	75%	78.2%	98.6%	77.3%	-9.34% (active)	79.3%	119%	96.6%		57.2%	46.7%	45.5%	73.3%	62.9%	78.8%	75.2%	44%	75.9%
N#CC1C(C#N)C2c3ccccc3C=CN2C1C(=O)c1ccc(Br)cc1 (stereo unspecified)	91.4%	91.6%	96.8%	97.7%	87.7%	95.8%	88.7%	83.6%	107%	97.8%	99.8%	100%	92.2%	105%	95.1%	96.8%	89.3%	103%	104%	
O=C1Nc2ccc(F)cc2/C1=C\c1c(-c2ccccc2)nc2ccccn12	53.4%	91.5%	76.3%	72.5%	81.5%	72.7%	21.3%	71.7%	91.9%	86.5%		67.5%	73.4%	50.8%	79.5%	57%	73.3%	90.7%	48.7%	75.4%
NC(=S)N1N=C(c2ccccc2)CC1c1cn(-c2ccccc2)nc1-c1ccc(OCc2ccccc2)cc1 (stereo unspecified)	104%	98.4%	94.9%	101%	106%	80%	83.5%	91.7%	115%	104%		101%	99.2%	110%	101%	105%	102%	92.9%	101%	98.4%
COc1ccc(C(=O)c2cc(OC)c(OC)c(OC)c2)cc1O	27.7%	84.6%	43.7%	22.7%	2.85% (active)	51.5%	12.4%	17.8%	41.9%	9.94% (active)	8.98% (active)	35.2%	24.8%	0.69% (active)	29.3%	-8.79% (active)	-22.1% (active)	69.3%		
Cc1ccc(C(=O)/C(=C/c2ccc([N+](=O)[O-])cc2)SCc2ccc(Cl)cc2)cc1	61.8%	76.3%	75.5%	100%	74.6%	92%	63.1%	67.9%	82.7%	86.9%		83.3%	83.8%	95.4%	69.8%	83.3%	112%	83%	74.6%	52.1%
O=[N+]([O-])c1ccc(N=Nc2cc(S(=O)(=O)O)c3cccc(S(=O)(=O)O)c3c2O)cc1	103%	105%	80.7%	107%	116%	87.8%	110%	114%	127%	132%		84.5%	112%	121%	115%	125%	104%	113%	97.6%	114%
O=C1c2c(c3c4cccc(F)c4[nH]c3c3ccc4ccccc4c23)C(=O)N1O	56.2%	54.1%	64%	63.2%	10.9%	79.1%	30%	65.7%	57.4%	55.1%		76.8%	70.8%	46.9%	32.5%	47.9%	40.4%	67.5%	38.3%	70.7%
COc1ccc2c(c1)oc1c(C)c3c(c(C)c12)C(=O)N(CCN1CCOCC1)C3=O	101%	96.4%	90.9%	101%	101%	106%	29.8%	90.8%	109%	107%		100%	86.2%	93.9%	99.5%	110%	100%	93.8%	104%	102%
C[C@H]1[C@H](C)CC[C@]2(C(=O)Nc3ccc4ncccc4c3)CC[C@]3(C)C(=CC[C@@H]4[C@@]5(C)CCCNC(C)(C)[C@@H]5CC[C@]43C)[C@H]12	51%	110%	63.1%	95.2%	-79.8% (active)	60.2%	9.94% (active)	-92.1% (active)	-82.7% (active)	-74.1% (active)		-78.5% (active)	-71.9% (active)	-84.8% (active)	-40.4% (active)	-50.8% (active)	-72.9% (active)	-86.9% (active)	-92% (active)	-96.2% (active)
COc1ccc(-c2cnc3c(-c4cccc5cnccc45)cnn3c2)cc1	74.5%	29.3%	68.3%	55.1%	23.4%	63%	48.3%	39.8%	67.8%	69.9%		45%	37.8%	48.7%	92.7%	62.5%	2.09% (active)	88.7%	74.5%	29.4%
Cc1ccc(C(=O)/C(=C\c2ccc([N+](=O)[O-])cc2)S(=O)Cc2ccc(Cl)cc2)cc1 (stereo unspecified)	41%	66.4%	80.3%	46.7%	30%	64.8%	-5.71% (active)	84.1%	20.7%	23.3%		34.1%	23.8%	-69% (active)	25.5%	73.2%	53.5%	94.9%	41.4%	-52.4% (active)
O=C1c2ccccc2C(=O)c2c([N+](=O)[O-])ccc(Cl)c21	89.3%	102%	99.7%	111%	101%	76.5%	59.2%	93.7%	116%	101%		116%	103%	94.3%	87.4%	116%	99.1%	96.2%	108%	96.6%
Cc1nn(-c2ccccc2)c(Cl)c1/C=C/C(=O)c1ccc(F)cc1	94.6%	85.8%	91.2%	89.5%	98%	88.1%	69.4%	83.8%	105%	104%		93.2%	97.9%	80.8%	96.8%	91.2%	89.9%	88.9%	80.6%	12.6%
Cc1ncc(C(=O)Nc2ccc(CN3CCN(C)CC3)c(C(F)(F)F)c2)cc1C#Cc1cnc(N)cc1C#N	30.6%	-71% (active)	28%	42.3%	-77.6% (active)	17.3%	-46.2% (active)	-89.5% (active)	21.5%	-96.1% (active)		-94.3% (active)	-81.4% (active)	-93.3% (active)	22.9%	70%	-98.4% (active)	-89.3% (active)	-75.1% (active)	-65.5% (active)
